Read-out in test [1]: Urokinase-type plasminogen activator receptor (uPAR), PLAUR (gene 5329)
Kind of test: BSK_4H_uPAR: BioMAP Diversity Plus: 4H Assay for Urokinase-type plasminogen activator receptor (uPAR) Biomarker Activity (AID 2283030). The conditions noted are these: primary human endothelial cells (HUVEC); actives raise or lower the signal. The essentials:
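Primary human umbilical vein endothelial cells were exposed to chemical for 24 h before cell-surface uPAR was quantified by ELISA. Activity was fitted bidirectionally against the DMSO negative control baseline.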

Read-out in test [2]: Human Leukocyte Antigen - DR isotype (HLADR), HLA-DRA (gene 3122)
Kind of test: BSK_BE3C_HLADR: BioMAP Diversity Plus: BE3C Assay for Human Leukocyte Antigen - DR isotype (HLADR) Biomarker Activity (AID 2283032). The conditions noted are these: primary human bronchial epithelial cells; actives raise or lower the signal. The method in brief:
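Primary human bronchial epithelial cells (BE3C); 24 h chemical exposure; HLA-DR by ELISA; bidirectional curve fit vs DMSO baseline.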

Read-out in test [3]: Vascular cell adhesion molecule 1 (VCAM1), VCAM1 (gene 7412)
Kind of test: BSK_4H_VCAM1: BioMAP Diversity Plus: 4H Assay for Vascular cell adhesion molecule 1 (VCAM1) Biomarker Activity (AID 2283033).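 For outcome: cell-surface VCAM-1 protein measured by ELISA.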 The conditions noted are these: primary human endothelial cells (HUVEC); actives raise or lower the signal. The essentials:
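HUVEC, 24 h post-dose; VCAM-1 by ELISA. Bidirectional curve fit vs DMSO baseline. Parallel SRB total-protein stain (0.1% SRB after 10% TCA fixation, 560 nm) for cytotoxicity.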

Read-out in test [4]: Interferon-gamma inducible Protein 10 (IP10), CXCL10 (gene 3627)
Kind of test: BSK_BE3C_IP10: BioMAP Diversity Plus: BE3C Assay for Interferon-gamma inducible Protein 10 (IP10) Biomarker Activity (AID 2283034). The conditions noted are these: primary human bronchial epithelial cells; actives raise or lower the signal. The essentials:
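ELISA readout of IP-10 in BE3C system: primary human bronchial epithelial cells, 24 h post-dosing; bidirectional curve fit vs DMSO baseline.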

Read-out in test [5]: Monokine induced gamma interferon (MIG), CXCL9 (gene 4283)
Kind of test: BSK_BE3C_MIG: BioMAP Diversity Plus: BE3C Assay for Monokine induced gamma interferon (MIG) Biomarker Activity (AID 2283035).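 Note: MIG protein measured by ELISA in BE3C cultures after 24 h of dosing.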 The conditions noted are these: primary human bronchial epithelial cells; actives raise or lower the signal. The essentials:
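hu bronchial epithelial 1° cells, 24 h cpd; MIG by ELISA; bidirectional fit, DMSO = baseline.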

Read-out in test [6]: Transforming growth factor beta 1 (TGFb1), TGFB1 (gene 7040)
The test can be described thus: BSK_BE3C_TGFb1: BioMAP Diversity Plus: BE3C Assay for Transforming growth factor beta 1 (TGFb1) Biomarker Activity (AID 2283036;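 for outcome: TGF-b1 protein level measured by ELISA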). The conditions noted are these: primary human bronchial epithelial cells; actives raise or lower the signal. The method in brief:
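Read-out: ELISA for TGF-b1 in primary human bronchial epithelial cultures, 24 h post-dose. Bidirectional curve fitting vs DMSO control; gain or loss of signal both scored.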

Read-out in test [7]: Plasminogen activator inhibitor-1 (PAI1), SERPINE1 (gene 5054)
The test can be described thus: BSK_BE3C_PAI1: BioMAP Diversity Plus: BE3C Assay for Plasminogen activator inhibitor-1 (PAI1) Biomarker Activity (AID 2283037). The conditions noted are these: primary human bronchial epithelial cells; actives raise or lower the signal. The essentials:
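ELISA read-out of PAI-1 from human bronchial epithelial primary cells, 24 h post-dosing; bidirectional curve fit vs DMSO baseline, gain or loss of signal scored.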

Read-out in test [8]: urokinase plasminogen activator (uPA), PLAU (gene 5328)
The test can be described thus: BSK_BE3C_uPA: BioMAP Diversity Plus: BE3C Assay for urokinase plasminogen activator (uPA) Biomarker Activity (AID 2283038).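 Note: uPA protein level quantified by ELISA in cell cultures; uPA read one day after compound addition.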 The conditions noted are these: primary human bronchial epithelial cells; actives raise or lower the signal. The method in brief:
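Human primary bronchial epithelial cells were exposed to chemical for 24 h, then uPA levels were measured by ELISA. Responses were fitted bidirectionally against DMSO as negative control and baseline. Parallel SRB staining of total protein gauged overt cytotoxicity.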

Read-out in test [9]: Urokinase-type plasminogen activator receptor (uPAR), PLAUR (gene 5329)
The test can be described thus: BSK_BE3C_uPAR: BioMAP Diversity Plus: BE3C Assay for Urokinase-type plasminogen activator receptor (uPAR) Biomarker Activity (AID 2283039).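 For outcome: cells exposed to compound for one day before measurement.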 The conditions noted are these: primary human bronchial epithelial cells; actives raise or lower the signal. The essentials:
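ELISA readout of uPAR on human lung primary bronchial epithelial cells, 24 h post-dosing. Bidirectional curve fit relative to DMSO vehicle baseline; gain or loss of signal both scored.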

Read-out in test [10]: Interleukin-6 (IL6), IL6 (gene 3569)
The test can be described thus: BSK_CASM3C_IL6: BioMAP Diversity Plus: CASM3C Assay for Interleukin-6 (IL6) Biomarker Activity for (AID 2283040). The conditions noted are these: primary human coronary artery smooth muscle cells; actives raise or lower the signal.

Read-out in test [11]: Tissue plasminogen activator (tPA), PLAT (gene 5327)
Kind of test: BSK_BE3C_tPA: BioMAP Diversity Plus: BE3C Assay for Tissue plasminogen activator (tPA) Biomarker Activity (AID 2283041).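 Note: tPA level quantified by ELISA one day after compound addition.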 The conditions noted are these: primary human bronchial epithelial cells; actives raise or lower the signal. The method in brief: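 ELISA read-out of tPA on human primary bronchial epithelial cells, 24 h post-dosing; bidirectional fit vs DMSO negative control/baseline.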

Read-out in test [12]: Interleukin-8 (IL8), CXCL8 (gene 3576)
Kind of test: BSK_CASM3C_IL8: BioMAP Diversity Plus: CASM3C Assay for Interleukin-8 (IL8) Biomarker Activity (AID 2283042).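 Note: IL-8 protein level quantified by ELISA.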 The conditions noted are these: primary human coronary artery smooth muscle cells; actives raise or lower the signal.

Read-out in test [13]: Human Leukocyte Antigen - DR isotype (HLADR), HLA-DRA (gene 3122)
The test can be described thus: BSK_CASM3C_HLADR: BioMAP Diversity Plus: CASM3C Assay for Human Leukocyte Antigen - DR isotype (HLADR) Biomarker Activity (AID 2283043).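 Note: cell-surface HLA-DR protein level quantified by ELISA.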 The conditions noted are these: primary human coronary artery smooth muscle cells; actives raise or lower the signal.

Read-out in test [14]: Macrophage colony-stimulating factor (MCSF), CSF1 (gene 1435)
The test can be described thus: BSK_CASM3C_MCSF: BioMAP Diversity Plus: CASM3C Assay for Macrophage colony-stimulating factor (MCSF) Biomarker Activity (AID 2283044).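 Note: M-CSF protein amount quantified by ELISA after 24 h exposure.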 The conditions noted are these: primary human coronary artery smooth muscle cells; actives raise or lower the signal.

Read-out in test [15]: Low-density lipoprotein receptor (LDLR), LDLR (gene 3949)
The test can be described thus: BSK_CASM3C_LDLR: BioMAP Diversity Plus: CASM3C Assay for Low-density lipoprotein receptor (LDLR) Biomarker Activity (AID 2283045).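 Note: LDLR protein level on the cell surface quantified by ELISA.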 The conditions noted are these: primary human coronary artery smooth muscle cells; actives raise or lower the signal.

Read-out in test [16]: Monocyte Chemoattractant Protein-1 (MCP1), CCL2 (gene 6347)
Kind of test: BSK_CASM3C_MCP1: BioMAP Diversity Plus: CASM3C Assay for Monocyte Chemoattractant Protein-1 (MCP1) Biomarker Activity (AID 2283046).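 Note: MCP-1 level quantified by ELISA 24 h after dosing.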 The conditions noted are these: primary human coronary artery smooth muscle cells; actives raise or lower the signal.

Test [17] can be described thus: BSK_CASM3C_Proliferation: Cell Proliferation Assessment in the BioMAP Diversity Plus: CASM3C Assay (AID 2283047).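 Note: sulforhodamine B total protein stain as relative cell number at 560 nm; sub-confluent cells exposed 48 h before staining; fitted both ways against DMSO so gain or loss of cell number.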 The conditions noted are these: primary human coronary artery smooth muscle cells.
Read-out in test [18]: Monokine induced gamma interferon (MIG), CXCL9 (gene 4283)
The test can be described thus: BSK_CASM3C_MIG: BioMAP Diversity Plus: CASM3C Assay for Monokine induced gamma interferon (MIG) Biomarker Activity (AID 2283048). The conditions noted are these: primary human coronary artery smooth muscle cells; actives raise or lower the signal.

Read-out in test [19]: serum amyloid A (SAA), SAA1 (gene 6288)
Kind of test: BSK_CASM3C_SAA: BioMAP Diversity Plus: CASM3C Assay for serum amyloid A (SAA) Biomarker Activity (AID 2283049).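 Note: SAA protein level quantified by ELISA.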 The conditions noted are these: primary human coronary artery smooth muscle cells; actives raise or lower the signal.

Read-out in test [20]: Vascular endothelial growth factor receptor 2 (Homo sapiens) (UniProt P35968)
The test can be described thus: BSK_4H_VEGFRII: BioMAP Diversity Plus: 4H Assay for Vascular endothelial growth factor receptor 2 (VEGFR2) Biomarker Activity (AID 2283031).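 For AC50: cell-surface VEGFR2 protein level quantified by ELISA.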 The conditions noted are these: primary human endothelial cells (HUVEC); actives raise or lower the signal. The method in brief:
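Primary human umbilical vein endothelial cells in the BioMAP 4H system were dosed with test chemical, and 24 h later VEGFRII was measured by ELISA. Activity was fitted bidirectionally against DMSO as negative control and baseline.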

This passage reports outcome and AC50 results from PubChem BioAssay (EPA / NIEHS).

More than one record can exist for a structure, and the calls need not agree. Calls of active or inactive are those of the source. Rule for the calls: active = hit-call score of the fitted dose curve at least 0.9, where 1 is the maximum; inactive = score below 0.9.

Take `COc1cnc(OC)n2nc(NS(=O)(=O)c3c(OCC(F)F)cccc3C(F)(F)F)nc12`: the result in test [1], in [2], in test [3], in test [4], in test [5] and in test [6] was inactive. Also, the outcome in test [7], in [8], in test [9], in test [10], in [11] and in test [12] was inactive. The outcome in test [13], in test [14], in test [15], in test [16], in [17] and in test [18] was inactive. Moreover, the result in test [19] was inactive. The AC50 (as a rule, the midpoint of the concentration-response curve, whichever way the signal moves) was 0.0487 µM (active) in [7] and 16.8 µM (active) in test [15].

For the molecule `CCNc1nc(Cl)nc(NCC)n1`, the result in [1], in [20], in [3], in [4], in [6] and in [7] was inactive. Besides, the outcome in test [8], in [9], in [10], in test [11], in [12] and in test [13] was inactive. For the same molecule, the result in test [14], in test [15], in test [16], in [17], in [18] and in test [19] was inactive.

Turning to `CCOP(=S)(OCC)SCn1c(=O)oc2cc(Cl)ccc21`, the result in test [1], in test [2], in test [4], in test [6], in test [7] and in test [8] was inactive. In addition, the outcome in test [10], in test [11], in test [13], in [14], in test [15] and in test [16] was inactive. Besides, the outcome in test [17], in [18] and in test [19] was inactive. In addition, the AC50 in test [3] is 26.1 µM (active); in [9], 0.147 µM (active); in test [12], 4.25 µM (active).

On to `CC(C)C1(C)N=C(c2nc3ccccc3cc2C(=O)O)NC1=O` (stereo not drawn), for which the result in test [1], in [20], in test [2], in test [3], in [4] and in [6] was inactive. Besides, the outcome in [7], in test [8], in test [9], in test [10], in test [11] and in [12] was inactive. Also, the result in test [13], in [14], in test [15], in [16], in test [17] and in test [18] was inactive. The result in test [19] was inactive.

Take `CS/C(C)=N/OC(=O)N(C)SN(C)C(=O)O/N=C(\C)SC`: the AC50 is 26.8 µM (active) in [1]; 28.7 µM (active) in test [20]; 30.1 µM (active) in test [2]; 31.1 µM (active) in test [3]; 25.9 µM (active) in test [4]; 35 µM (active) in test [10]. Moreover, the AC50 was 32.1 µM (active) in [12]; 28.9 µM (active) in test [14]; 34.7 µM (active) in test [16]; 6.19 µM (active) in test [17]; 35 µM (active) in [18]; 20 µM (active) in [19]. For the same molecule, the result in test [6], in test [7], in test [8], in test [9], in test [11] and in [13] was inactive. For the same molecule, the result in test [15] was inactive.

On to `O=C(O)COc1nc(Cl)c(Cl)cc1Cl`, for which the result in test [1], in test [2], in test [3], in test [4], in test [7] and in [8] was inactive. Moreover, the outcome in test [9], in [10], in test [11], in test [12], in test [13] and in test [14] was inactive. The outcome in test [15], in test [16], in test [17], in [18] and in test [19] was inactive. Further, the AC50 in [6] is 0.245 µM (active).
